This is an account of results in PubChem BioAssay (Tox21).

Values without a mark were called inactive. The call rests on the fitted dose curve.
On the % scale 0 is the no-effect control and ±100 the full control effect.

The experiment deals with Estrogen receptor (Homo sapiens) (UniProt P03372). The experiment can be described thus: qHTS assay to identify small molecule agonists of the estrogen receptor alpha (ER-alpha) signaling pathway in the presence of an antagonist (AID 1259383). Further: top concentration of the series differs between compounds; nearly all actives have a fitted effect of over 15% in size. Conditions: VM7Luc4E2 cells, ERE-luciferase, +ICI-182,780, 22 h; series mostly up to 92.4 µM; activation: at the top concentration. The text has this: National Center for Advancing Translational Sciences [NCATS] NIH Chemical Genomics Center [NCGC] U.S. Environmental Protection Agency [EPA] National Institutes of Environmental Health Sciences [NIEHS] National Toxicology Program [NTP] Assay overview: Estrogen receptor (ER), a member of nuclear hormone receptor plays an important role in development, metabolic homeostasis and reproduction. Two subtypes of ER, ER-alpha and ER-beta, have similar expression patterns with some uniqueness in both types. Endocrine disrupting chemicals (EDCs) and their interactions with steroid hormone receptors like ER causes disruption of normal endocrine function. Therefore, it is important to understand the effect of environmental chemicals in ER signaling pathway. For identifying ER agonists, VM7Luc4E2 cell line has been used in the current assay. VM7Luc4E2 cell line (provided by Denison MS, University of California) endogenously expresses full-length ER-alpha and is stably transfected with a plasmid containing four estrogen responsive elements (ERE) upstream of a luciferase reporter gene. This current screening for measuring luciferase reporter gene activity using VM7Luc4E2 cells against Tox21 10K library collection is a confirmation study on agonist mode screening in presence of ER-antagonist (ICI-182,780) at 10.0nM final concentration.
Estrogen receptor (Homo sapiens), sequence (P03372 whole entry, looked up): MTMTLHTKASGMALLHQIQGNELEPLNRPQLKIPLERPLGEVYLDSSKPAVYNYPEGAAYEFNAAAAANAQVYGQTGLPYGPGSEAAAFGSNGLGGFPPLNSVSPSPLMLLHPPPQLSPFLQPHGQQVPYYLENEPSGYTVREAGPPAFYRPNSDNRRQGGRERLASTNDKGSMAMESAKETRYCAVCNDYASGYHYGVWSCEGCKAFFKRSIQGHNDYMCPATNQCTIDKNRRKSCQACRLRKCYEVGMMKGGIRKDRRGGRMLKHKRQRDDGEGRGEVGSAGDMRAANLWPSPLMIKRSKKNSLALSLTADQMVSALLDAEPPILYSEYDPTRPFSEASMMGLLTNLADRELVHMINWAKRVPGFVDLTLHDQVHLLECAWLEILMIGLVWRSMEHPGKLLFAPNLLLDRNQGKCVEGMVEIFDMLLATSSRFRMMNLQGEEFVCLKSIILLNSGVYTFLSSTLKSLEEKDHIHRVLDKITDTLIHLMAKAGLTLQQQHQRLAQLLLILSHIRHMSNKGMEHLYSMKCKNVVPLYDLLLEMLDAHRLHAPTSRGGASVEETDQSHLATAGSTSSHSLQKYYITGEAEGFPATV
Assay Protocol Summary: VM7Luc4E2 cells were cultured in phenol red free assay medium containing 10% charcoal stripped FBS for 5 days prior to the assay. The cells were dispensed at 4,000 cells in 4uL of assay medium per well into white wall/solid-bottom 1536-well plates (Corning Life Sciences, Corning, NY) using a Multidrop Combi (Thermo Fisher Scientific Inc., Waltham, MA) dispenser. After the assay plates were incubated at 37C and 5% CO2 for 24hr, 1uL of 10.0nM (final concentration) ICI-182,780 or assay buffer was added using two separate tips of Flying Reagent Dispenser (FRD, Aurora Discovery, San Diego, CA). Then 23nL of compounds dissolved in DMSO at 15 concentrations and positive controls or DMSO only was transferred to the assay plates by a Pintool station (Wako, San Diego, CA). The assay plates were incubated at 37C and 5% CO2 for 22hr. For luciferase read, 4uL/well ONE-Glo reagent (Promega Corporation, Madison, WI) was added to each well using FRD and after 30min incubation at room temperature, luminescence signal was measured on ViewLux plate reader (PerkinElmer, Shelton, CT).
(In general: qHTS replaces the single test concentration by a dilution series.)
As to `CCOc1ccc(NC(N)=O)cc1`, the “activation” value was 2.02%. For the compound `CCOC(=O)C(Br)c1ccccc1` (stereo not given), the “activation” value is -0.0723%. Consider `CCCCCCCCOC(=O)CCCCCCCCC(=O)OCCCCCCCC`, for which the “activation” value is 0.138%. On to `CC(C)(CO)[C@@H](O)C(=O)NCCC(=O)O`, for which the “activation” value was 0.383%. As to `O=Cc1ccc(F)c(Br)c1`, the “activation” value was 0.346%. Turning to `NNS(=O)(=O)c1ccc(Oc2ccc(S(=O)(=O)NN)cc2)cc1`, the “activation” value was 0.376%.

`CCC(=O)O[C@]1(C(=O)SCF)[C@H](C)C[C@H]2[C@@H]3C[C@H](F)C4=CC(=O)C=C[C@]4(C)[C@@]3(F)[C@@H](O)C[C@@]21C`: the “activation” value was 1.67% [at 42.5 µM]. Regarding `CN1CCN(c2c(F)cc3c(=O)c(C(=O)O)cn(CCF)c3c2F)CC1`, the “activation” value was -1.4% [at 42.5 µM].

`Cc1cc(S(=O)(=O)O)c(N)cc1Cl`: the “activation” value is -0.0317%. Consider `OCCN(CCO)c1ccccc1`, for which the “activation” value is -0.0908%. Turning to `O=C(O[C@@H](C(=O)O)[C@@H](OC(=O)c1ccccc1)C(=O)O)c1ccccc1`, the “activation” value is -0.94%. In the case of `N#CSCC(=O)O` it was 0.389% [at 42.5 µM].

Regarding `NCCCN1CCN(CCCN)CC1`, the “activation” value is -0.0598%. On to `CC(C)OC(C)C`, for which the “activation” value is -1.96%.

For `Nc1ccc(Oc2ccc(N)c(N)c2)cc1`, the “activation” value is 7.55%.

As for `O=C1N(c2ccccc2)c2ccccc2C1(Cc1ccncc1)Cc1ccncc1`, the “activation” value was -1.38% [at 42.5 µM]. In the case of `CC(=O)N[C@@H](CC(C)C)C(=O)O` it was -1.11% [at 42.5 µM]. For the compound `COC(=O)C(C)O` (stereo not given), the “activation” value was -0.111%.

Take `CCC/C=C/CO`: the “activation” value is -1.01%. Regarding `CCN(CC)CCNC(=O)COc1ccc(Cl)cc1`, the “activation” value is -0.812% [at 42.5 µM]. Take `COC(=O)N[C@H](C(=O)N[C@@H](Cc1ccccc1)[C@@H](O)CN(Cc1ccc(-c2ccccn2)cc1)NC(=O)[C@@H](NC(=O)OC)C(C)(C)C)C(C)(C)C`: the “activation” value is 0.206% [at 42.5 µM].

Turning to `NS(=O)(=O)c1cc(-c2nn[nH]n2)c(NCc2cccs2)cc1Cl`, the “activation” value was 1.85% [at 42.5 µM]. Take `Oc1ccccc1F`: the “activation” value was -1.57%.

As for `C[C@]12C(=O)OC(=O)[C@H]1[C@H]1C=C[C@@H]2C1`, the “activation” value was -0.574%. As for `CC(=O)OC1C2(C)CCC(C2)C1(C)C` (stereo not given), the “activation” value was -2.01%. Turning to `FC(F)(F)C(F)(F)C(F)(F)C(F)(F)C(F)(F)C(F)(F)C(F)(F)C(F)(F)Br`, the “activation” value was 0.309% [at 42.5 µM].

Consider `CCc1cc(Cl)c(OC)c(C(=O)NC[C@@H]2CCCN2CC)c1O`, for which the “activation” value is -2.07% [at 42.5 µM]. Under `COC(=O)/C=C(/C)N` stands 0.201% [at 42.5 µM]; under `CC1(C)O[C@@H]2C[C@H]3[C@@H]4CCC5=CC(=O)CC[C@]5(C)[C@@]4(F)[C@@H](O)C[C@]3(C)[C@]2(C(=O)CCl)O1`, 0.246% [at 42.5 µM].

Turning to `CC(C)C(=O)OC/C=C/c1ccccc1`, the “activation” value is 0.501%. `CCCCC(=O)O[C@]1(C(=O)CO)[C@H](C)C[C@H]2[C@@H]3CCC4=CC(=O)C=C[C@]4(C)[C@@]3(F)[C@@H](O)C[C@@]21C`: the “activation” value was 1.01% [at 42.5 µM]. `O=S(=O)(O)C(F)(F)F`: the “activation” value is -0.356%. In the case of `OC[C@H]1O[C@@H](O[C@H]2[C@H](O)[C@@H](O)[C@H](O)O[C@@H]2CO)[C@H](O)[C@@H](O)[C@H]1O` it was -1.12%. In the case of `O=C(Cl)c1cccc([N+](=O)[O-])c1` it was -0.124%; in that of `ICCc1ccccc1`, 0.343%.

For `N#Cc1ccc(C(c2ccc(C#N)cc2)n2cncn2)cc1`, the “activation” value was 1.14% [at 42.5 µM].

For `Cc1c(-c2ccccc2)oc2c(C(=O)OCCN3CCCCC3)cccc2c1=O`, the “activation” value was -0.657% [at 42.5 µM]. For `CC(C)C1=CC2=CC[C@@H]3[C@](C)(CCC[C@@]3(C)C(=O)O)[C@H]2CC1`, the “activation” value was 2.6%. Turning to `CCc1cc2cc(OC)c(OC)cc2c(Cc2ccccc2)n1`, the “activation” value was -1.96% [at 42.5 µM].

Consider `CC(C)CC(=O)OCc1ccccc1`, for which the “activation” value is -2.4%.
